Screen size: about 370,000 compounds; about 4,700 (1.3%) were called active.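 How the source made its calls: active means inhibition above the plate cutoff, the mean of all test compounds on that plate plus 3 SD (cut at about 35% in these data); inactive means the rest.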 Many of the other results were omitted from the sample, so actives are more common in it than they were.
Assay: binders of r(CAG) RNA repeats, primary screen, biochemical, fluorescence (AID 651821);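 further: 0% = DMSO alone and 100% = 100 µM mitoxantrone as full dye displacement; higher means more dye released from RNA so lower well fluorescence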
Conditions: r(CAG) RNA repeat, TO-PRO-1 dye displacement fluorescence; at 3 µM; active compounds read high
For `COC(=O)Cc1csc(Nc2c(C)n(C)n(-c3ccccc3)c2=O)n1`, the inhibition was 3.58% (inactive).
In the case of `C/C(=N/NC(=O)c1cc(Cl)ccc1O)C12CC3CC(CC(C3)C1)C2`, the inhibition is reported as 14.9% (inactive).
In the case of `CC(OC(=O)c1ccccc1N1C(=O)C2C3CCC(C3)C2C1=O)C(=O)c1ccccc1` (configuration not stated), the inhibition is reported as -4.3% (inactive).
For `Cc1cc(N2C(=O)C(O)=C(C(=O)c3ccc(C)o3)C2c2ccc(OCc3ccccc3)cc2)no1` (configuration not stated), the inhibition was 49.3% (active).
With `CN(Cc1ccccc1)CC(O)COc1ccc(CNCc2cc3ccccc3s2)cc1` (configuration not stated) the inhibition was -2.3% (inactive).
In the case of `C[C@H](NC(=O)[C@@H]1Cc2ccccc2CN1C(=O)OC(C)(C)C)C(=O)NC1CCCC1`, the inhibition is reported as -7.18% (inactive).
With `Nc1ncnc2c1ncn2[C@@H]1O[C@H](C(=O)N[C@@H](CCc2ccccc2)C(=O)N2CCCN(Cc3cccs3)CC2)[C@@H](O)[C@H]1O` the inhibition was 1.07% (inactive).
In the case of `Cc1ccc(S(=O)(=O)N(Cc2ccccc2)c2ccccn2)cc1[N+](=O)[O-]`, the inhibition is reported as -3.84% (inactive).
For `COC(=O)[C@]12C[C@H](CC(=O)NCCc3ccccc3OC)C(=O)N(Cc3ccco3)C1=C[C@H](C(C)C)O[C@@H]2C1CC1`, the inhibition was 3.46% (inactive).
For `CCOC(=O)c1csc(NC(=O)C2CCCN(S(=O)(=O)c3ccc(Cl)s3)C2)n1` (configuration not stated), the inhibition was 3.09% (inactive).
For `NC(=O)Cc1ccc2sc(-c3ccccc3)nc2c1`, the inhibition was 1.7% (inactive).
For `CC(C)CNC(=O)OCc1cn(Cc2ccc(F)cc2)nn1`, the inhibition was 0.38% (inactive).
In the case of `O=C(Nc1ccc2c(c1)CCC2)c1cccc(S(=O)(=O)Nc2ccccc2Cl)c1`, the inhibition is reported as 57.2% (active).
For `COc1ccc(S(=O)(=O)Nc2ccc3c(c2)C(=O)N([C@H](C)CO)C[C@H](C)[C@@H](CN(C)C)OCCCC[C@H](C)O3)cc1`, the inhibition was 8.48% (inactive).
For `CC(C)(C)C(c1nc2ccccc2[nH]1)n1c(Cc2csc3ccccc23)nc2ccccc21` (configuration not stated), the inhibition was 6.22% (inactive).
For `COC(=O)CSc1ncnc2c1cnn2-c1ccc(C)cc1C`, the inhibition was -5.94% (inactive).
For `Cc1ccc(S(=O)(=O)N[C@H](CO)C(C)C)cc1`, the inhibition was 2.22% (inactive).
With `C=CCn1c(SCC(N)=O)nnc1-c1ccccc1OC` the inhibition was 2.58% (inactive).
With `CCOC(=O)[C@]12CCCC=C1N(CCCOC)C(=O)[C@@H]2CC(=O)N1CCOCC1` the inhibition was 0.28% (inactive).
For `Cc1c(C(=O)Nc2cccc(Cl)c2)cn2c(nc3ccccc32)c1C#N`, the inhibition was 0.68% (inactive).
For `CC(c1c[nH]c2ccccc12)c1c(-c2ccccc2)n(C)c2ccccc12` (configuration not stated), the inhibition was 8.54% (inactive).
With `Cc1ccccc1S(=O)(=O)N1[C@@H](c2cccc(Cl)c2)C(C(=O)OC(C)(C)C)=CC[C@H]1c1ccc(Cl)cc1` the inhibition was 3.52% (inactive).
With `O=S(=O)(Nc1ncnc2sccc12)c1cccc(F)c1` the inhibition was 5.08% (inactive).
In the case of `CN(C(N)=NC(=O)/C=C/c1ccccc1)C(C#Cc1ccccc1)Cc1ccccc1` (configuration not stated), the inhibition is reported as 3.26% (inactive).
With `C[C@H](O)[C@@H]1CN2CCc3ccc(-c4ccc5c(c4)OCO5)cc3[C@@H]2C[C@@H]1N(C)C(=O)C1CCCCC1` the inhibition was 6.89% (inactive).
In the case of `O=C(/C=C/c1cc2c(cc1Br)OCO2)NCc1ccc(Cl)cc1`, the inhibition is reported as 0.75% (inactive).
With `Nc1ncnc2c1ncn2C1OC(CO)CC1O` (configuration not stated) the inhibition was 0.74% (inactive).
With `N#Cc1c(-c2ccccc2)nc(SCc2cccc(C(F)(F)F)c2)[nH]c1=O` the inhibition was 91.1% (active).
With `COc1ccccc1C(=O)Nn1cnnc1` the inhibition was -5.43% (inactive).
For `Cc1ccc(S(=O)(=O)CCC(=O)OCC(=O)N(C)C2CCS(=O)(=O)C2)cc1` (configuration not stated), the inhibition was 2.79% (inactive).
In the case of `O=C(Nc1ccccc1)Nc1nc2ccccc2s1`, the inhibition is reported as 41.3% (active).
For `COc1cc(C(=O)NCC(c2ccco2)N2CCCC2)ccc1OCc1ccccc1` (configuration not stated), the inhibition was 3.03% (inactive).
In the case of `CC1CCCN(S(=O)(=O)c2ccc(C(=O)Nc3nnc(-c4ccncc4)o3)cc2)C1` (configuration not stated), the inhibition is reported as 35% (active).
For `CCOC(=O)C[C@H]1c2ccc(C(F)(F)F)cc2S(=O)(=O)N1c1ccccc1`, the inhibition was 4.3% (inactive).
With `COc1ccc(S(=O)(=O)/N=C2\C=C(NS(=O)(=O)c3ccccc3)C(=O)c3ccccc32)cc1` the inhibition was 63.6% (active).
With `CCOC(=O)C1=CC[C@@H](c2ccccc2)N(S(=O)(=O)c2ccc(C)cc2)[C@H]1c1ccc(CC)cc1` the inhibition was 2.92% (inactive).
In the case of `CC1(C(=O)NS(=O)(=O)c2ccc(Cl)cc2)CCN1C(=O)CC1CCCC1` (configuration not stated), the inhibition is reported as 9.21% (inactive).
In the case of `COc1ccc(-c2cc(=O)oc3cc(OCC(=O)N[C@@H](Cc4c[nH]c5ccccc45)C(=O)O)ccc23)cc1`, the inhibition is reported as 55.5% (active).
With `COC(=O)c1cc(S(=O)(=O)N2CCN(C(=O)C3CCCO3)CC2)cn1C` (configuration not stated) the inhibition was 1.73% (inactive).
In the case of `C=CCN1C(=O)N(Cc2ccccc2)c2ccccc2S1(=O)=O`, the inhibition is reported as -0.57% (inactive).
In the case of `O=C(CSc1nnc(SCc2ccc(F)cc2)s1)Nc1ccc(C(=O)O)cc1`, the inhibition is reported as 24.4% (inactive).
With `CCc1nn(CCCC(=O)NC(C)c2ccccc2)c(=O)c2cc3occc3n12` (configuration not stated) the inhibition was -1.26% (inactive).
For `Cc1ccc(C)c(CN2CCC(CNC(=O)C3CCCN(c4ncnc5c4nc4n5CCCCC4)C3)CC2)c1` (configuration not stated), the inhibition was -1.34% (inactive).
For `CCn1c(SCC(=O)N/N=C/c2ccccc2OCC(=O)O)nnc1-c1ccc(C(C)(C)C)cc1`, the inhibition was 18.1% (inactive).
In the case of `COC1=C[C@H](C(=O)NCCNC(C)=O)[C@H](C)[C@@H](c2ccccc2)CC1=O`, the inhibition is reported as 7.1% (inactive).
In the case of `COC(=O)c1cccc(Cn2ccc3ccc(-c4ccc5ccn(C(=O)c6ccccc6C)c5c4)cc32)c1`, the inhibition is reported as 10.1% (inactive).
With `Cc1cc(Br)cn2c(Cc3ccccc3C(F)(F)F)c(-c3ccc(Cl)cc3)nc12` the inhibition was 11.8% (inactive).
For `O=C(NCc1ccco1)C1CCCN(S(=O)(=O)c2ccc(Cl)s2)C1` (configuration not stated), the inhibition was -0.27% (inactive).
In the case of `O=C(Nc1nncs1)c1ccccc1NS(=O)(=O)c1cccs1`, the inhibition is reported as 36.4% (active).
With `O=C(Nc1cccc(Cl)c1)OC1CC2CC1[C@H]1CCCCN1[C@H]2Cc1ccccc1` (some centres not stated) the inhibition was 7.48% (inactive).
In the case of `CC(=O)Nc1ccc(S(=O)(=O)N(CCc2ccccc2)CC(=O)N/N=C/c2ccc(C(=O)O)cc2)cc1`, the inhibition is reported as 40.4% (active).
In the case of `COc1ccc(S(=O)(=O)NC(=O)C2(C)CCN2C(=O)c2ccccc2CCc2ccccc2)cc1` (configuration not stated), the inhibition is reported as 43.4% (active).
With `CCCCNC(=O)C[C@H]1C[C@@]2(C(=O)OC)C(=C[C@H](COCc3ccccc3)O[C@@H]2C)N(Cc2ccc(Cl)cc2Cl)C1=O` the inhibition was 8.58% (inactive).
For `O=C1Nc2cc(C(=O)N3CCN(c4ccc(F)cc4)CC3)ccc2NC1CSCc1cccc(F)c1` (configuration not stated), the inhibition was 14.7% (inactive).
For `O=C1CC(c2ccccc2)=NN1c1ccc([N+](=O)[O-])cc1`, the inhibition was 45.5% (active).
For `CN1CCN(S(=O)(=O)c2cccc(C(=O)Nc3cccc(S(N)(=O)=O)c3)c2)CC1`, the inhibition was 1.84% (inactive).
With `CCC1CCCCN1C(=S)NC(=O)c1ccco1` (configuration not stated) the inhibition was 0.91% (inactive).
For `Cc1cc(/C=C2/C(=N)N3C(=NC2=O)SN=C3S(C)(=O)=O)c(C)n1-c1ccccc1`, the inhibition was 58.3% (active).
In the case of `C[C@H]([C@@H](O)[C@@H](O)[C@@H](C)C(C)(C)C)[C@H]1CC[C@H]2C3CC[C@H]4C[C@H](OS(=O)(=O)O)[C@@H](OS(=O)(=O)O)C[C@]4(C)[C@H]3CC[C@]12C` (some centres not stated), the inhibition is reported as 88.4% (active).
In the case of `Cc1ccc(S(=O)(=O)N2[C@@H](c3cccc4ccccc34)C(C(=O)O)=C[C@H]2C(C)(C)C)cc1`, the inhibition is reported as 50.6% (active).
For `CN1CCCc2nc(-c3ccccc3)ccc21`, the inhibition was 1.01% (inactive).
With `COC(=O)[C@H](C(C)C)N(CCCc1cn(Cc2ccccc2)nn1)S(=O)(=O)c1ccc(F)cc1Br` the inhibition was 2.97% (inactive).
With `CN(C)Cc1cn(-c2ccc(-c3noc4c3C(=O)N(CC(=O)N3CCOCC3)CC4)cc2)nn1` the inhibition was 4.11% (inactive).
With `Cc1ccc(-n2c(SCC(=O)Nc3ccc(S(=O)(=O)Nc4nccs4)cc3)nnc2-c2ccncc2)cc1` the inhibition was 67.7% (active).
With `COC(=O)c1ccc(CSc2nnc(NC(C)C)s2)cc1` the inhibition was -4.56% (inactive).
With `COc1ccc(-c2cc(=O)oc3cc(OCC(=O)N(C)C4CCS(=O)(=O)C4)ccc23)cc1` (configuration not stated) the inhibition was -1.96% (inactive).
With `COc1cc(=O)[nH]c(=O)n1C(=O)Cc1ccccc1` the inhibition was 5.86% (inactive).
For `O=C(NNC(=S)NCCCN1CCOCC1)c1ccncc1`, the inhibition was -0.42% (inactive).
For `Nc1[nH]c(C(=O)c2ccc(Br)cc2)c(-c2ccc3c(c2)OCO3)c1C(=O)NCCc1c[nH]c2ccccc12`, the inhibition was 14.8% (inactive).
In the case of `O=C(COC(=O)c1cc([N+](=O)[O-])ccc1NCc1ccccc1)NC1CCCCC1`, the inhibition is reported as -1.88% (inactive).
In the case of `CC(=O)C1=C(C)N(Cc2ccc(Cl)cc2)C(=S)NC1c1ccc(F)cc1` (configuration not stated), the inhibition is reported as 5.48% (inactive).
For `COC(=O)[C@]12C[C@H](CC(=O)NCc3ccccc3)C(=O)N(CCc3ccc(OC)c(OC)c3)C1=C[C@H](C(C)(C)C)O[C@@H]2C`, the inhibition was -2.21% (inactive).
With `C=CCN1[C@H](CC(C)C)COc2cccc(N3CCCC3)c2S1(=O)=O` the inhibition was 8.14% (inactive).
With `O=C(c1ccccc1)c1ccc(-c2ccccc2C(=O)NC2CCCCN(Cc3ccc(Cl)cc3)C2=O)cc1` (configuration not stated) the inhibition was 12.5% (inactive).
In the case of `CC(C)NC(=O)/C(C#N)=C\c1ccc(N(C)C)c(Br)c1`, the inhibition is reported as -7.35% (inactive).
For `Cc1ccc(CNC(=O)Nc2nnc([C@H]3C[C@H](O)[C@@H](CO)O3)s2)cc1`, the inhibition was 6.41% (inactive).
In the case of `O=C(CSc1nc2ccccc2s1)NN=Cc1ccc(O)cc1O`, the inhibition is reported as 11% (inactive).
In the case of `Cc1cc2nc3c(=O)[nH]c(=O)nc-3n(C[C@H](O)[C@H](O)[C@H](O)CO)c2cc1C`, the inhibition is reported as -477% (inactive).
For `CCN(CC)S(=O)(=O)c1ccc(Cl)c(C(=O)NC(C)C(c2cccs2)N2CCCC2)c1` (configuration not stated), the inhibition was -3.47% (inactive).
With `C[C@H](O)[C@@H]1C(=O)N2CCc3c([nH]c4c(-c5ccc6c(c5)OCO6)cccc34)[C@@H]2C[C@@H]1N(C)C(=O)c1ccco1` the inhibition was 5.15% (inactive).
In the case of `CC1=C(C(=O)N(C)C)C(c2ccccc2OC(F)F)NC(=O)N1` (configuration not stated), the inhibition is reported as -5.88% (inactive).
With `Cc1ccc(NS(=O)(=O)c2ccc(N/N=C/c3ccccc3OCC(=O)O)c([N+](=O)[O-])c2)c(C)c1` the inhibition was 86.9% (active).

From PubChem BioAssay AID651821 (The Scripps Research Institute Molecular Screening Center, 2012)
